Results filed as inconclusive are left out. Entries that show only a call come without a potency. Calls of active or inactive are those of the source. Unless noted, calls follow the shape of the dose curve; as a rule, active = well fitted curve in the direction sought with a large enough effect in the repeat runs; inconclusive = weak or mixed curves; inactive = no such curve, though single readings can be large; an effect the other way counts as inactive or inconclusive.
How the values were obtained:
[1] = qHTS assay for small molecule agonists of the p53 signaling pathway (AID 651631; calls by dose curve; also: nearly all actives have a fitted effect of over 15% in size; also: potency is read from the fitted curve at half-maximal effect)
Method in brief: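 p53RE-bla HCT-116 cells; compounds 16 h, 37 °C; LiveBLAzer B/G FRET substrate 2 h RT; fluorescence intensity read-out, qHTS format.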

[2] = qHTS assay for small molecules that induce genotoxicity in human embryonic kidney cells expressing luciferase-tagged ATAD5 - cell viability (AID 651634; calls by dose curve; also: nearly all actives have a fitted effect of over 25% in size)
Method in brief: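 Cells (HEK293T, luciferase-tagged ATAD5) are seeded at 2,000 per well, dosed with compound or DMSO vehicle, and incubated 15.5 hr at 37C and 5% CO2. CellTiter-Fluor is added for 30 min before fluorescence is measured.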

[3] = qHTS assay for small molecule disruptors of the mitochondrial membrane potential - cell viability (AID 720634; calls by dose curve; also: nearly all actives have a fitted effect of over 20% in size; also: potency is read from the fitted curve at half-maximal effect)
Method in brief: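 Cytotoxicity was measured by ATP quantitation in HepG2 wells that had first been treated with compound for 1 hr and stained with m-MPI dye; CellTiter-Glo incubation was 30 min at room temperature.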

[4] = qHTS assay for small molecule disruptors of the mitochondrial membrane potential (AID 720635)
Method in brief: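 Mitochondrial membrane potential tracked with Mito-MPS dye, red aggregates (ex 540/em 590 nm) against green monomers (ex 490/em 535 nm). Compound treatment 1 hr at 37C, dye 30 min in HepG2.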

[5] = qHTS assay to test for compound auto fluorescence at 590 nm (red) in HepG2 cells (AID 720674)
Method in brief: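 1 hr compound incubation on HepG2 cells, 37 C, 5% CO2; plate read ex 540 nm / em 590 nm; intensities reported as Rose Bengal sodium equivalents.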

[6] = qHTS assay to test for compound auto fluorescence at 535 nm (green) in HepG2 cells (AID 720675)
[7] = qHTS assay to test for compound auto fluorescence at 460 nm (blue) in HEK293 cells (AID 720678)
Method in brief: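 HEK293 cells (2,000 per well, medium with 10% dialyzed FBS) attached for 4-5 hr at 37C, then received compound and stood overnight at 37C, 5% CO2. Blue fluorescence was read at Ex/Em 405/460 nm and expressed relative to triamterene.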

[8] = qHTS assay to test for compound auto fluorescence at 590 nm (red) in HEK293 cells (AID 720679)
Method in brief: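 HEK293 cells (2,000/well, medium with 10% dialyzed FBS) attached for 4-5 hr at 37C, received 23 nL compound and were incubated overnight at 37C, 5% CO2. Red fluorescence was then read at 540/590nm Ex/Em, referenced to Rose Bengal sodium.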

[9] = qHTS assay to test for compound auto fluorescence at 535 nm (green) in HEK293 cells (AID 720680)
[10] = qHTS assay to test for compound auto fluorescence at 460 nm (blue) in HEK293 cell free culture (AID 720681)
Method in brief: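 Blue fluorescence (Ex 405/Em 460 nm, triamterene-equivalent) was read immediately after pin transfer of compound or DMSO into medium (DMEM, 10% FBS) without cells.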

[11] = qHTS assay to test for compound auto fluorescence at 535 nm (green) in HEK293 cell free culture (AID 720682)
Method in brief: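 Cell-free medium (DMEM, 10% FBS) receives compound or DMSO by pintool. Plate read directly at Ex 485/Em 535 nm. Signal converted to fluorescein equivalency.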

[12] = qHTS assay to test for compound auto fluorescence at 590 nm (red) in HEK293 cell free culture (AID 720683)
Method in brief: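 Red-channel autofluorescence of compounds in culture medium (DMEM, 10% FBS), no cells, measured at 540/590 nm. Rose Bengal sodium is the reference fluorophore for equivalence.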

[13] = qHTS assay to test for compound auto fluorescence at 590 nm (red) in HepG2 cell free culture (AID 720684)
Method in brief: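 No cells present: MEM + 10% FBS only. Compound pinned in, red label read (540/590 nm). Activity = fluorescence equivalent to Rose Bengal sodium.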

[14] = qHTS assay to test for compound auto fluorescence at 460 nm (blue) in HepG2 cell free culture (AID 720685)
Method in brief: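 Cell-free plates of MEM plus 10% FBS received 23 nL compound or DMSO vehicle; blue-channel (405/460 nm) intensity scored against triamterene as reference fluorophore.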

[15] = target: Glucocorticoid receptor (Homo sapiens) (UniProt P04150); assay: qHTS assay to identify small molecule agonists of the glucocorticoid receptor (GR) signaling pathway (AID 720691; active = well fitted activation curve with a large enough effect in the signal ratio in the repeat runs, not every such curve was filed as active; the % refers to the signal ratio)
Sequence of Glucocorticoid receptor (Homo sapiens) (P04150 whole entry, looked up): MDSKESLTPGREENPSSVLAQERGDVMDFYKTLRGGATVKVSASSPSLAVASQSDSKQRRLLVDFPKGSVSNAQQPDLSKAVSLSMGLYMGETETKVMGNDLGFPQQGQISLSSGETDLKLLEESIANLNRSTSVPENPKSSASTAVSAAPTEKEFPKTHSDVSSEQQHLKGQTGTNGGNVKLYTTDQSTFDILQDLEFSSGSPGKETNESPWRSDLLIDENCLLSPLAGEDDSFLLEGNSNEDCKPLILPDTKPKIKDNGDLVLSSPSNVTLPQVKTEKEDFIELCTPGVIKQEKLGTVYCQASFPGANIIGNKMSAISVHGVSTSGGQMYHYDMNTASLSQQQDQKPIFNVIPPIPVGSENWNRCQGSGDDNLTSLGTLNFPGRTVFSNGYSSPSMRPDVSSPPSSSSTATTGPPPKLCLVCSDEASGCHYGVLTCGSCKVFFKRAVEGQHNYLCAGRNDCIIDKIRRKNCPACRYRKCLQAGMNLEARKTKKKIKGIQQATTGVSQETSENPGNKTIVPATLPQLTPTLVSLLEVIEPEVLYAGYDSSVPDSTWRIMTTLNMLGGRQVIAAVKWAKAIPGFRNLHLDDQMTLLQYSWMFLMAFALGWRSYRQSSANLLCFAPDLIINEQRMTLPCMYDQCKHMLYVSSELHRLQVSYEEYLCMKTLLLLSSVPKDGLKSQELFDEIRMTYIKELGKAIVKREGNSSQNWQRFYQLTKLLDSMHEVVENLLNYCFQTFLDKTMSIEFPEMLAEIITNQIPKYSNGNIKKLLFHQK
Method in brief: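 Steps: seed GR-bla HeLa cells, incubate 4 h at 37 C/5% CO2; pin-transfer DMSO-dissolved compounds; incubate 18 h at 37 C; add LiveBLAzer B/G FRET substrate; after 2 h at room temperature, measure fluorescence.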

[16] = qHTS assay for small molecules that induce genotoxicity in human embryonic kidney cells expressing luciferase-tagged ATAD5 (AID 651632); also: nearly all actives have a fitted effect of over 15% in size
Method in brief: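 Cells were seeded at 2,000 per well, dosed with compound, and incubated 16 hr at 37C in 5% CO2. Luciferase activity was then quantified after a 30 min room-temperature incubation with Amplite.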

[17] = qHTS assay for small molecule agonists of the p53 signaling pathway - cell viability (AID 651633; calls by dose curve; also: nearly all actives have a fitted effect of over 30% in size; also: potency is read from the fitted curve at half-maximal effect)
Method in brief: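 Viability counter-read: CellTiter-Glo luminescence (30 min, room temperature) in the same p53RE-bla plates. These plates had been exposed to compounds for 16 h at 37 C.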

[18] = qHTS assay to test for compound auto fluorescence at 535 nm (green) in HepG2 cell free culture (AID 720686)
[19] = qHTS assay to test for compound auto fluorescence at 460 nm (blue) in HepG2 cells (AID 720687)
Method in brief: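 Blue-channel autofluorescence (Ex/Em 405/460 nm, triamterene-equivalent) was measured after 1 hr compound exposure at 37 C, 5% CO2. Cells were HepG2, plated overnight at 37 C in MEM plus 10% FBS.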

Row | Compound | Potency [1] | Potency [2] | Potency [3] | Potency [4] | Potency [5] | Potency [6] | Potency [7] | Potency [8] | Potency [9] | Potency [10] | Potency [11] | Potency [12] | Potency [13] | Potency [14] | Potency [15] | Potency [16] | Potency [17] | Potency [18] | Potency [19]
1 | COc1c(C)c2c(c(O)c1C/C=C(\C)CCC(=O)OCCN1CCOCC1)C(=O)OC2 | 0.106 µM (active) | inactive | inactive | inactive | inactive | inactive | inactive | inactive | inactive | inactive | inactive | inactive | inactive | inactive | inactive |  |  |  | 
2 | Cc1c(C)c2c(c(C)c1O)CC[C@@](C)(CCC[C@H](C)CCC[C@H](C)CCCC(C)C)O2 |  | inactive | inactive | inactive | inactive |  |  | inactive | inactive | inactive | inactive | inactive | inactive |  | inactive | inactive | inactive | inactive | 
3 | CN(C)Cc1cc(C(C)(C)C)c(O)c(C(C)(C)C)c1 | inactive | inactive | inactive |  |  |  | inactive | inactive |  | inactive | inactive | inactive | inactive | inactive | inactive |  | inactive | inactive | inactive
4 | CCc1oc2ccccc2c1C(=O)c1cc(I)c(O)c(I)c1 | 23.7 µM (active) |  | 26.6 µM (active) |  | inactive | inactive |  | inactive | inactive | inactive | inactive |  | inactive | inactive |  |  | 26.6 µM (active) | inactive | 

From PubChem BioAssay (Tox21)
